Measurements from PubChem BioAssay AID651692 (Broad Institute, 2012).
Measured potencies and affinities stand elsewhere. Calls of active or inactive are those of the source.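 How the source made its calls: active means fitted half-maximal concentration for loss of cell signal no higher than twice the top valid tested concentration; inconclusive means flat curve at 30 to 70% inhibition, or poor fit; inactive means flat within 30%, signal rise, or potency above limit.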

Experiment: cytotoxicity toward MDA-MB-231 breast cancer cells – cell-based, CellTiter-Glo luminescence, cherry-pick, cytotoxicity control for RAD54 inhibitor project, dose response (AID 651692);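 further: more negative values mean stronger loss of viable cell signal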

**Q.** Which outcome does the source give for `Clc1ccc2[nH]c3c(NCCCN4CCOCC4)ncnc3c2c1` here?
**A.** Its outcome is “inactive”.

**Q.** With `NCc1csc(Nc2nncc3ccccc23)n1` as the compound, how does the outcome read?
**A.** The outcome was “inactive”.

**Q.** With `Cc1ccc2c(c1)c1nc3ccccc3nc1n2CCN1CCOCC1` as the compound, how does the outcome read?
**A.** The outcome was “inactive”.

**Q.** With `COc1ccc(C(=O)Nc2cc(C)c(NC(=O)c3ccccc3OC)cn2)cc1` as the compound, how does the outcome read?
**A.** The outcome was “inactive”.

**Q.** With `COc1ccc(C(=O)CN2CCN(CCN3C(=O)c4cccc5cccc(c45)C3=O)CC2)cc1` as the compound, how does the outcome read?
**A.** Its outcome is “inactive”.

**Q.** Which outcome does the source give for `CN1CCN(c2ccc(Nc3ccnc4cc(Cl)ccc34)cc2)CC1` here?
**A.** Its outcome is “inactive”.

**Q.** Which outcome does the source give for `CC(C)CSc1ncc(-c2cccc(C(F)(F)F)c2)cn1` here?
**A.** Its outcome is “inactive”.

**Q.** For `Cc1cccc2cc3c(N)c(C#N)sc3nc12`, which outcome is on record?
**A.** Its outcome is “inactive”.

**Q.** Which outcome does the source give for `CCN(CC)Cc1cc(Nc2ccnc3cc(Cl)ccc23)ccc1O` here?
**A.** The outcome was “inactive”.

**Q.** With `C=CCN1C(=O)C(C)(C)Nc2ccccc21` as the compound, how does the outcome read?
**A.** Its outcome is “inactive”.

**Q.** Which outcome does the source give for `CC(=O)Nc1ccc2cc3ccc(NC(C)=O)cc3nc2c1` here?
**A.** Its outcome is “inactive”.

**Q.** For `Cc1nc2oc3c(=O)[nH]cnc3c2c2c1COC(C)(C)C2`, which outcome is on record?
**A.** The outcome was “inactive”.

**Q.** For `CCC(=O)N(Cc1cc2cc(OC)ccc2[nH]c1=O)c1cc(C)ccc1C`, which outcome is on record?
**A.** The outcome was “inactive”.

**Q.** With `CC(=O)Nc1cc(-c2cccc(C(=O)NCCN(C)C)c2)cn2c(-c3ccc(S(C)(=O)=O)cc3)cnc12` as the compound, how does the outcome read?
**A.** The outcome was “inactive”.

**Q.** With `c1c[nH]c(CN2CCN(Cc3ncc[nH]3)CC2)n1` as the compound, how does the outcome read?
**A.** The outcome was “inactive”.

**Q.** With `Cc1ccc2nc3c(c(N)c2c1)CCN3C` as the compound, how does the outcome read?
**A.** Its outcome is “inactive”.

**Q.** For `O=C(NN1CCOCC1)c1cc(-c2ccc(Cl)c(Cl)c2)nc2ccccc12`, which outcome is on record?
**A.** The outcome was “inactive”.

**Q.** Which outcome does the source give for `COC(=O)c1c(NC(=O)c2ccco2)sc2c1CCN(C(C)C)C2` here?
**A.** The outcome was “inactive”.

**Q.** For `CN(C)CCNC(=O)c1cccc(-c2cnc3c(NC=O)cc(-c4ccccc4F)cn23)c1`, which outcome is on record?
**A.** The outcome was “inactive”.

**Q.** With `CN(C)CCCNc1nc2cc(-c3ccc(F)cc3)sc2c(=O)n1C` as the compound, how does the outcome read?
**A.** Its outcome is “inactive”.

**Q.** For `CN(C)CCNC(=O)c1cccc(-c2cnc3c(NC=O)cc(-c4cccs4)cn23)c1`, which outcome is on record?
**A.** The outcome was “inactive”.

**Q.** Which outcome does the source give for `COc1ccc2nc(-c3ccc(N)cc3)[nH]c2c1` here?
**A.** Its outcome is “inactive”.

**Q.** With `CN(C)CCCN(C(=O)CCOc1ccccc1)c1nc2ccc(F)cc2s1` as the compound, how does the outcome read?
**A.** The outcome was “inactive”.

**Q.** With `CCN1CCN(c2cc(C)c3cc(NC(=S)NCCCN4CCc5ccccc5C4)ccc3n2)CC1` as the compound, how does the outcome read?
**A.** Its outcome is “inactive”.

**Q.** Which outcome does the source give for `CCOc1cc2[nH]c(=S)n(Cc3ccc(C(=O)NCCCN(CC)CC)cc3)c(=O)c2cc1OCC` here?
**A.** Its outcome is “inactive”.

**Q.** For `Cc1c(C)n(CCN(C)C)c2ccc(C(=O)OCCN(C)C)cc12`, which outcome is on record?
**A.** The outcome was “inactive”.

**Q.** For `CC1CCc2sc3nc(N4CCN(CCO)CC4)n4ncnc4c3c2C1` (centres undefined), which outcome is on record?
**A.** Its outcome is “inactive”.

**Q.** With `OCCN1CCN(c2ncnc3c2sc2nc(N4CCOCC4)c4c(c23)CCC4)CC1` as the compound, how does the outcome read?
**A.** Its outcome is “inactive”.

**Q.** Which outcome does the source give for `Cc1[nH]ccc2c1[nH]c1cc(=O)ccc12` here?
**A.** Its outcome is “inactive”.

**Q.** Which outcome does the source give for `COc1ccc(-c2cnc3c(NC(C)=O)cc(-c4cccc(C(=O)NCCN(C)C)c4)cn23)cc1OC` here?
**A.** Its outcome is “inactive”.

**Q.** With `COc1cccc(-c2nc(N3CCN(Cc4ccccc4)CC3)c3ccccc3n2)c1O` as the compound, how does the outcome read?
**A.** The outcome was “inactive”.

**Q.** Which outcome does the source give for `CCOC(=O)c1cnc2ccc(OC)cc2c1Nc1ccc(N2CCN(C)CC2)cc1` here?
**A.** The outcome was “inactive”.

**Q.** Which outcome does the source give for `Cc1ccc(S(=O)(=O)CCSc2ccc(C(F)(F)F)cn2)cc1` here?
**A.** The outcome was “inactive”.

**Q.** For `CN(C)CCN(C(=O)c1ccc2c(c1)OCCO2)c1nc2c(Cl)cccc2s1`, which outcome is on record?
**A.** The outcome was “inactive”.

**Q.** With `O=C(CN1CCCCC1)n1c2ccccc2c2ccccc21` as the compound, how does the outcome read?
**A.** The outcome was “inactive”.

**Q.** Which outcome does the source give for `CC(C)OCC(O)CN1CCN(CCN2C(=O)c3cccc4cccc(c34)C2=O)CC1` (centres undefined) here?
**A.** The outcome was “inactive”.

**Q.** For `Cc1cc(C)c2c(N)c3ccccc3nc2n1`, which outcome is on record?
**A.** The outcome was “inactive”.

**Q.** With `Cc1ccc(Nc2cc(C)nc3c(C)cccc23)cc1` as the compound, how does the outcome read?
**A.** Its outcome is “inactive”.

**Q.** For `CN(C)c1cc(NC(=O)CNC(C)(C)C)c2ccccc2n1`, which outcome is on record?
**A.** The outcome was “inactive”.
